The values that follow come from PubChem BioAssay (NCATS).

Results filed as inconclusive are left out. A number with no mark means an inactive call. Calls come from the whole dose curve; as a rule, active = well fitted inhibition curve with a large enough effect; inconclusive = small, poorly fitted or top-dose-only effect; inactive = flat fitted curve, though single readings scatter.
% is set by controls: 0 for no effect and ±100 for the full control effect.

Calcium and integrin-binding protein 1 (Homo sapiens), sequence (Q99828 whole entry, looked up): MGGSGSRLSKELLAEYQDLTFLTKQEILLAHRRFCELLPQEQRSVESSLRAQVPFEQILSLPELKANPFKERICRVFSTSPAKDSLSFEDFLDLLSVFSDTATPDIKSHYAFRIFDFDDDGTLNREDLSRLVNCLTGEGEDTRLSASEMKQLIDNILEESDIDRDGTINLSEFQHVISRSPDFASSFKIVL

The assay has as its target Calcium and integrin-binding protein 1 (Homo sapiens) (UniProt Q99828). Description: Primary qHTS for Identification of Calcium Integrin Binding Protein 1 (CIB1) Competitor (AID 1508620).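 Note: GST tagged CIB1 binding a fluorescein labelled alphaIIb integrin peptide tracer; top concentration of the series differs between compounds.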 The settings on record: CIB1-GST / FITC-alphaIIb peptide fluorescence polarization; series mostly up to 114 µM; activity change, negative = inhibition: at the top concentration. Put shortly:
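Fluorescence polarization competition: CIB1-GST (1 uM final) preincubated with compound 15 min at room temperature, then FITC-labeled alphaIIb peptide (100 nM final) added for another 15 min. Polarization read at Ex 480/Em 540.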
For the compound `Clc1cc2c(NC3CCCC3)nnc(-c3ccncc3)c2cc1Cl`, the “activity change, negative = inhibition” value is -4.99% [at 30.2 µM].
Turning to `Cc1cc(N2CCN([C@@H]3CN[C@H](C(=O)N4CCSC4)C3)CC2)n(-c2ccccc2)n1`, the “activity change, negative = inhibition” value was -3.37%.
The same measure for `CC(C)CCC(=O)CC1c2ccccc2C(=O)N1c1ccc2ccc(Cl)nc2n1` (configuration not stated): -1.1%.
The same measure for `O=C(OC1C=C(CO)C2C(OC3OC(CO)C(O)C(O)C3O)OC=CC12)c1ccc(O)cc1` (configuration not stated): 5.71% [at 57.7 µM]; for `C/C(=C\CCC(C)CCO)C(=O)O[C@@H]1[C@@H](O)[C@H](OC2OC=C(C(=O)O)C3CCC(C)(O)C23)O[C@H](CO)[C@H]1O` (some centres not stated): -0.877% [at 57.7 µM].
The same measure for `CC(O)/C=C/C1(O)C2(C)COC1(C)CC(O)C2` (configuration not stated): 7.4%; for `C=CC1(C)C=C2CCC3C(C)(C)C(O[C@@H]4O[C@@H](CO)[C@H](O)[C@H]4O)CCC3(C)C2CC1O[C@@H]1O[C@H](C)[C@H](O)[C@H](O)[C@H]1O` (some centres not stated): -1.33% [at 57.7 µM]; for `c1ccc(-c2ncc(CN3CCN(c4ncccn4)CC3)[nH]2)cc1`: 0.649%.
Take `C=CCC1=C[C@]2(OC)[C@H](C)[C@@H](c3ccc(O)c(OC)c3)O[C@]2(OC)CC1=O`: the “activity change, negative = inhibition” value is 1.95% [at 57.7 µM].
The same measure for `Nc1ncnc2c1nc(N)n2[C@@H]1O[C@H](CO)[C@@H](O)[C@H]1O`: 2.83%; for `COC1C(CO)OC(n2cnc3c(=O)[nH]cnc32)C1O` (configuration not stated): -1.21%; for `C[C@H](NC(=O)CCc1nc2ccccc2c(=O)[nH]1)c1ccccc1`: -3.02%.
